About 2,700 (4%) of roughly 68,000 compounds showed an effect of 50% or more. The sample as a whole holds a higher share of strong results than the screen did.

The experiment relates to Plasmodium berghei. Kind of experiment: Screen against P. berghei liver stage (PbLuc), transformed with Luciferase, at 2uM. The conditions noted are these: tested at 2 uM. Type of experiment: functional, HepG2.
As to `Cc1cccc(S(=O)(=O)N2CSCC2C(=O)NCC2CC2)c1` (stereo not given), the INHIBITION amounted to 3.89%.

Take `COCCOc1ncccc1C(=O)Nc1ccc(-n2cncn2)c(F)c1`: the INHIBITION came to 69.41%.

Take `Cc1nccc([C@@H]2C[C@@H]3CCN(S(=O)(=O)N(C)C)C[C@H]3O2)n1`: the INHIBITION was determined as 54.16%.

`CCOCC1CN(C(=O)c2ccncn2)Cc2cnn(CC)c21` (stereo not given): the INHIBITION is 4.99%.

Regarding `COc1c(CNCc2ccc(C(=O)N(C)C(C)C)cc2)c(C)nn1C`, the INHIBITION is reported as 4.55%.

For `CN1CCN(c2ncnc3c2CCN(C(=O)c2cccn2C)CC3)CC1`, the INHIBITION came to -4.99%.

Regarding `Cc1nc(N2CCN(C(=O)C3CC3)CC2)c2c(n1)c(C)nn2C`, the INHIBITION turned out to be 51.57%.

`O=C(c1ccc2[nH]ccc2c1)N1CC[C@@H]2CN(CC3CC3)CCO[C@@H]2C1`: the INHIBITION was 12.83%.

`CN(C)c1ncc(CNC(=O)Nc2ccc(C(F)(F)F)cc2)n1C`: the INHIBITION is 47.59%.

On to `COc1ccc2c(ccn2CCC(=O)NCc2ccc(C(=O)O)cc2)c1`, for which the INHIBITION was 42.94%.

In the case of `Cc1ccc(CN(Cc2cc(C)no2)C2CC2)cc1`, the INHIBITION is given as 2.01%.

Turning to `COCC1CCN(c2ccnc3ccsc23)C1` (stereo not given), the INHIBITION came to 15.84%.

Regarding `CN(CC(=O)Nc1cccnc1)CC1CCCN1c1cccnn1` (stereo not given), the INHIBITION turned out to be 45.48%.

As for `O=C(CC1=CSC2=NCCN12)N1CCCC(CCc2cccc(F)c2)C1` (stereo not given), the INHIBITION is reported as -33.45%.

Take `CN(C)c1cc(C(=O)NCC2(c3ccc(F)cc3)CC2)ccn1`: the INHIBITION amounted to 87.73%.

In the case of `O=C(c1cc(-n2cnnn2)ccc1Cl)N1CCN(c2ccccc2)CC1`, the INHIBITION came to 8.92%.

For the compound `CNC(=O)CCNC(=O)c1ccccc1N1CCOCC1`, the INHIBITION is given as -23.9%.

Consider `COCC(=O)N1CCC2(COCc3cnc(-c4ccccc4)nc32)C1` (stereo not given), for which the INHIBITION was found to be -22.64%.

On to `O=C(NCCc1cccs1)N1CCC[C@H]1CO`, for which the INHIBITION came to 55.39%.

For the compound `CCc1nc(CCNC(=O)NC2CC(=O)N(C(C)(C)C)C2)cs1` (stereo not given), the INHIBITION is listed as 3.62%.

For the compound `Cc1noc(C)c1C(=O)N1CCCCC1c1cc(C)n2ccnc2n1` (stereo not given), the INHIBITION is recorded as 36.98%.

As for `Cn1cnc(S(=O)(=O)NCCN2CCCCCC2=O)c1Cl`, the INHIBITION worked out at 3.86%.

With `Cn1cc(C(=O)Nc2ccc(CC(=O)NC3CC3)cc2)nn1`, the INHIBITION is 52.85%.

`Cc1c(NC(=O)c2cnc[nH]2)cccc1C(=O)NC(C)(C)C`: the INHIBITION was found to be 5.41%.

Turning to `COCC1CC2(CCN(Cc3ccc(OC)cc3)CC2)CN1C(C)C` (stereo not given), the INHIBITION stood at 2.07%.

`COCCc1noc(CN2CCOC(Cn3nc(C)cc3C)C2)n1` (stereo not given): the INHIBITION is -85.26%.

With `c1csc(CN2Cc3nccn3CC(Cn3cncn3)C2)c1` (stereo not given), the INHIBITION stood at 54.62%.

On to `CN1CCN(Cc2nnc(C3CCN(CC4CC4)CC3)n2C)CC1`, for which the INHIBITION was -0.04%.

Consider `CC1(C)CC(C(=O)N2CCC3(CCC(=O)N(C4CC4)C3)CC2)CCO1` (stereo not given), for which the INHIBITION is on record as -29.52%.

Regarding `CC(NCc1ccncc1)c1cc(F)ccc1N1CCN(C)CC1` (stereo not given), the INHIBITION turned out to be 24.88%.

In the case of `COCc1ccccc1C(=O)N1CCCC1Cn1nc(C)cc1C` (stereo not given), the INHIBITION is on record as -63.06%.

Take `O=C(NC[C@]12COC[C@H]1CN(Cc1ccncc1)C2)c1ccco1`: the INHIBITION is -5.65%.

As to `CN1C(=O)C2(CC(=O)Nc3c2cnn3C(C)(C)C)c2c(Cl)cccc21` (stereo not given), the INHIBITION is -20.78%.

Regarding `Cc1nc(C)c(CNC(=O)N2CCc3ccccc3C2CO)s1` (stereo not given), the INHIBITION is on record as 5.98%.

Regarding `COc1nc2ccn(CCNc3cc(C)ccn3)c(=O)c2cc1C#N`, the INHIBITION came to 55.39%.

For the compound `Cn1cc(C2COC3(CCN(C(=O)c4ccsc4)CC3)C2)cn1` (stereo not given), the INHIBITION is given as -0.38%.

Take `COc1ccc(CN2CCN(Cc3nccn3C)C(C)C2)cc1F` (stereo not given): the INHIBITION was determined as -13.34%.

`COc1ccc(C(=O)N2C[C@@H](C(=O)O)[C@H](c3ccccc3C)C2)c(O)c1`: the INHIBITION is -43.72%.

With `CCOCC1CN(Cc2cnn(C)c2)Cc2c1cnn2CC` (stereo not given), the INHIBITION was -8.04%.

Regarding `CC(C)c1noc(CCCC(=O)N2CCN(Cc3cccnc3)CC2)n1`, the INHIBITION is 26.06%.

As to `O=C(CCn1ccc2cc(Br)ccc21)NCc1ccc(C(=O)O)cc1`, the INHIBITION is recorded as -4.69%.

With `CCN(CCCN1CCOCC1)C(=O)c1cnn(CC)c1`, the INHIBITION is given as 35.54%.

For the compound `Cc1cc(CN2CCC(CNC(=O)Cc3ccc(F)cc3)C2)[nH]n1` (stereo not given), the INHIBITION was determined as -73.43%.

`O=C(CN1C[C@@H]2CC[C@H]1CN(Cc1ccccn1)C2)Nc1ccccc1`: the INHIBITION was -16.18%.

As for `OCc1csc(N2CCN(Cc3cccc(F)c3)CC2)n1`, the INHIBITION is 45.82%.

With `CC(C)S(=O)(=O)N1CCCC(c2nccn2Cc2cccnc2)C1` (stereo not given), the INHIBITION is -7.66%.

`CC(C)C1CCCN1C(=O)c1ccc(-n2ncc(C#N)c2N)cc1` (stereo not given): the INHIBITION is given as -36.67%.

On to `Cc1noc(C(C)C)c1C(=O)NCCCN1CCC(C)CC1`, for which the INHIBITION was -15.34%.

For the compound `COc1ncc(CN2CCC3(CCNC(=O)CC3)CC2)cn1`, the INHIBITION was 0.85%.

As for `Cc1noc(C(C)Nc2ccc3oc(C)nc3c2)n1` (stereo not given), the INHIBITION is given as 10.04%.

The record behind these values is ChEMBL document CHEMBL4513216, “Probing the Open Global Health Chemical Diversity Library for Multistage-Active Starting Points for Next-Generation Antimalarials” (ACS Infect Dis, 2020).
